LDHA block: LDHA (human) enzyme inhibition. 0.15% of 480,000 active. activity change, % (values are at about 110 or 230 µM). purified LDHA, NADH/diaphorase-resazurin fluorescence; active compounds read low; in the data active = activity change below about -30%;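 also: plate controls were DMSO wells for no effect and wells without enzyme for full effect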
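LDH5 2 nM; NADH 0.06 mM, pyruvate 0.2 mM; 200 mM Tris pH 7.4, EDTA, Tween-20; 5 min RT. Detection: diaphorase 0.133 mg/mL + resazurin 37 µM, fluorescence ex540/em590 at 0 and 20 min; normalized to enzyme-free and DMSO wells.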
D1 potentiator: potentiators of human D1 dopamine receptor; P21728; HEK293 TREx D1 cells, calcium flux, dopamine EC20 potentiation; potentiation, % at 10 µM; 0.036% of 360,000 active; in the data active = potentiation above about 30%; also: 0% is about no effect
D1 antagonist: blocks dopamine activation of the human D1 receptor; activity change, negative = inhibition, % at 10 µM; 3.2% of 360,000 active; P21728; HEK293 TREx D1 cells, calcium flux, dopamine EC80; active compounds read low; AID 504652; in the data active = activity change below about -30%; also: % is scaled to controls: 0 for no effect and ±100 for the full control effect
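Compound effects on dopamine-evoked calcium signalling were measured in tetracycline-induced HEK293 Trex D1 cells. Dopamine at EC80 followed a 180 s compound pre-read, and fluorescence was tracked kinetically for 180 s more.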
D1 ag: human D1 receptor agonism; P21728; HEK293 T-REx D1 cells, calcium flux, agonist mode; activation, % at 2 µM; 1% of 360,000 active; also: 0% is about no effect
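Tetracycline-induced HEK293 TREx D1 cells, force-coupled to calcium signalling, were dye-loaded with a no-wash calcium kit. Compound was pin-added after a 10 s baseline. Fluorescence was read kinetically at 1 cycle/s for 180 s, with calcium rises flagged as agonism.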
TRHR PAM: allosteric enhancers of human TRH receptor | TRHR cells, fluo-8 calcium fluorescence, EC20 TRH enhancement | enhancement, % at 2 µM | 0.66% of 360,000 active | AID 493056; in the data active = enhancement above about 30%; also: 0% is about no effect
Target sequence (P34981 whole entry, looked up): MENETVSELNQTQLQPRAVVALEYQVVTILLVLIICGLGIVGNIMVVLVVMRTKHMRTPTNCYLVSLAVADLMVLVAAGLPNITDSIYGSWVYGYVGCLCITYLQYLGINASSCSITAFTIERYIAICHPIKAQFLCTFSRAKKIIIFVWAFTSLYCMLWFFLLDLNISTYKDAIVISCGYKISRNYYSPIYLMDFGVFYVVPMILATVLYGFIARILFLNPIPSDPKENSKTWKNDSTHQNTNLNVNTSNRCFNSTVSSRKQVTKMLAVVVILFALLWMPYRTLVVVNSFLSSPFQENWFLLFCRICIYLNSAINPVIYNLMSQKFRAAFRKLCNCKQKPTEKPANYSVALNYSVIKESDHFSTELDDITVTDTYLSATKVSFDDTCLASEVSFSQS
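Enhancer read-out: after compound pinning and an initial kinetic agonist-mode read, an EC20 of TRH (10 nM final) was injected and fluo-8 calcium signal (Ex 480/Em 530) followed at 1 s/cycle for 100 cycles in TRHR-expressing cells.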
TRHR agonist: TRH receptor (human) agonism; 0.18% of 360,000 active; activation, % at 2 µM; TRHR cells, calcium flux fluo-8, FDSS agonist mode; P34981; also: 0% is about no effect
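In this calcium-flux screen, cells bearing human TRHR are dye-loaded with fluo-8, baselined for 10 cycles, then exposed to library compounds; positive kinetic calcium responses during the agonist phase mark hits, with TRH as control.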
Active calls of the source: *; · = not tested or not shown; ! = a repeat was not active. In the library only some 3.6% were active in any assay of this set; here they are far more common. Rule as the data show it, unless noted: active = activation above about 30%; inactive = the rest.

SMILES	LDHA block	D1 potentiator	D1 antagonist	D1 ag	TRHR PAM	TRHR agonist
COc1cc(C(=O)Nc2ccccc2-c2nc(-c3ccc(C)cc3)no2)cc(OC)c1OC	1	0	-10	2	2	0
Cc1c(CCO)c(=O)[nH]n1C(=O)c1ccc(F)cc1	-2	-9	-31*	1	2	0
Cc1ccc(C(=O)N2CCN(c3ccc(N4CCOCC4)nn3)CC2)cc1	-4	-11	-32*	1	4	0
CCOC(=O)c1cc(C)n(CC2CCC(C(=O)Nc3ccc(Cl)cc3)CC2)c1C (stereo unspecified)	-6	-3	-34*	8	10	1
CCc1c(C)sc(NC(=O)CCc2ccccc2)c1C#N	7	·	·	·	·	·
COc1ccc(CC(=O)OCC(=O)NCc2ccc(Cl)cc2)cc1	1	0	12	2	-20	0
CC1CCCCN1C(=O)c1ccc(Br)o1 (stereo unspecified)	-1	-1	6	4	32*	0
COC(=O)C1CCN(CC(=O)Nc2ccccc2Sc2ccccc2)CC1	2	8	2	8	35*	1
CC1CCCCC1NC(=O)CN(C)S(=O)(=O)c1ccc2c(c1)CCC(=O)N2 (stereo unspecified)	-10	3	-4	3	-14	0
Cc1ccc(C)c(N2CCN(C(=O)C3CCN(S(=O)(=O)c4cn(C)c(C)n4)CC3)CC2)c1	-10	·	·	·	·	·
CN(CCOc1ccc(Cl)cc1)C(=O)c1ccc(S(=O)(=O)N2CCOCC2)cc1	-9	-1	-39*	22	0	0
Cc1cc(O)c(NC(=O)c2cc([N+](=O)[O-])ccc2Cl)cc1C	-14	-3	-4	11	1	-2
CCN(CC(=O)Nc1c(F)cccc1F)C(=O)CNC(=O)c1ccc2c(c1)OCO2	-6	-4	-33*	4	8	0
Cc1ccccc1NC(=O)Cn1nc(C(F)(F)F)cc1C1CC1	-15	0	3	3	1	0
CC(=O)Nc1ccc(N2C(=O)c3cccc4c(O)ccc(c34)C2=O)cc1	3	12	2	283*	35*	199*
COc1ccc(/C=c2\s/c(=C(/C#N)C(=O)NCc3ccco3)n(-c3ccccc3)c2=O)cc1	-5	3	-5	3	6	0
Cc1[nH]c2ccccc2c1SCC(=O)N1CCN(c2ccccc2)CC1	-2	-7	-43*	-1	11	0
CC(C)CCn1nc(C(=O)Nc2ccccc2C(C)(C)C)c2ccccc2c1=O	11	·	·	·	·	·
COc1cc(C)nc(-c2csc(C)n2)n1	0	0	-3	1	31*	-1
COC(=O)c1ccc(NC(=O)CC2C(=O)N(c3ccc(Cl)cc3)C(=O)N2Cc2cccs2)cc1 (stereo unspecified)	-6	-3	-13	1	3	1
Cc1c(C#N)c(=O)c(-[n+]2ccccc2)c([S-])n1-c1ccc(Cl)cc1	1	-1	14	3	33*	1
CC1(c2ccc(Cl)cc2)NC(=O)N(CC(=O)N2CCc3ccccc3C2)C1=O (stereo unspecified)	-6	1	28	32*	5	4
CC(C)N1CCc2c(sc(NC(=O)c3cc4cc([N+](=O)[O-])ccc4s3)c2C(N)=O)C1	1	-1	-14	35*	2	16
Cc1ccc(C)c(NC(=S)N2CCCC2)c1	0	-1	-65*	0	10	0
Fc1ccc(/C=N/Nc2c(Cl)cc(Cl)cc2Cl)cc1F	12	·	·	·	·	·
SMILES	LDHA block	D1 potentiator	D1 antagonist	D1 ag	TRHR PAM	TRHR agonist
COCCNC(=O)c1c(N)n(CCCn2ccnc2)c2nc3ccccc3nc12	-2	-9	-47*	1	17	0
CNc1nc(-c2ccc(S(=O)(=O)N3CCCCC3)cc2)cs1	-12	-4	-33*	10	-12	-1
O=c1c(O)c(-c2ccccc2)oc2cc(O)cc(O)c12	13	·	·	·	·	·
COc1cc(/C=C2\SC(=S)N(NC(=O)c3ccccc3OC)C2=O)ccc1O	2	10	-7	49*	7	29
COc1ccc(NC(=O)COC(=O)CNC(=O)c2cccs2)cc1Cl	-2	·	-34*	0	2	0
C=CCn1c(N)cc(=O)nc1SC(C)C(=O)Nc1ccc(C(=O)OCC)cc1 (stereo unspecified)	-7	-3	-35*	4	-4	0
Cc1[nH]c2ccccc2c1/C=N/NC(=O)c1cc(-c2cccs2)[nH]n1	-5	-13	-31*	0	4	0
O=S(=O)(Nc1cccc2ccccc12)c1ccccc1	1	12	-21	1	0	1
CC(=O)c1ccc(NC(=O)CN2C(=O)COc3ccc(Cl)cc32)cc1	4	-3	1	5	-1	1
COc1cc(/C=C/C(=O)OCC(=O)Nc2cc(S(=O)(=O)N(C)C)ccc2Cl)ccc1O	0	-3	6	7	-2	-2
O=[N+]([O-])c1ccc(Nc2ccccc2)nc1	1	-3	-17	1	-1	0
CC(C)(C)C(CN1CCCC1)OC(=O)c1ccccc1C(=O)O (stereo unspecified)	1	·	·	·	·	·
O=C(CNc1cccc2ccccc12)N/N=C/c1ccc(OC(=O)/C=C/c2ccco2)cc1	22	-3	-70*	3	-2	0
COc1ccccc1Oc1coc2cc(OC(=O)c3ccccc3F)ccc2c1=O	-5	·	·	·	·	·
CCCCCCc1cc2cc(C(C)=O)c(=O)oc2cc1O	-3	·	·	·	·	·
COc1ccccc1CCN1CNc2c(c(=O)[nH]c(=O)n2-c2ccc(Cl)cc2)C1	-13	·	·	·	·	·
C=C(C)Cn1c(SC/C=C/C)nc2c1c(=O)n(C)c(=O)n2C	-3	·	·	·	·	·
O=C(Cc1ccccc1)Nc1ccc2c(c1)OC1(CCCC1)O2	10	·	-6	5	2	0
O=C(Nc1ccccc1)Nc1cc(OCC(F)(F)F)cc(OCC(F)(F)F)c1	-4	-10	-33*	22	-13	1
CCOC(=O)c1oc2ccccc2c1Cn1cc(C(F)(F)F)ccc1=O	0	·	·	·	·	·

Source: PubChem BioAssay
